We go through 40 compounds from PubChem BioAssay (NCI).

Structures are written as SMILES. Where “and” joins values, the source holds several entries; their conditions need not be identical. Identical values can stand only once. About 83,000 compounds went through this panel and 20% of them were active in at least one assay; those are over-represented in the sample as a whole.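 Results are percent growth after 48 hours of single-concentration exposure. 100 means growth as in untreated cells, lower positive values show inhibition; negative values down to -100 show cell death.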 Calls of active or inactive are those of the source. How the source made its calls: active means growth percent below 10; inactive means the rest.

For this assay, the system named is MDA-MB-468 breast. Briefly: NCI-60 one-dose screen, 48 h (100 = growth as untreated, 0 = no growth, -100 = all killed). As to conditions: 10 µM unless noted.
Regarding `COc1cc(NCCCCCN=C(N)NC(N)=NC(C)C)c2ncccc2c1`, the growth was -63.5% (active). On to `COc1cc(-c2nn(-c3ccc(NC(=O)c4ccc(Cl)c(Cl)c4)cc3)cc2-c2ccncc2)ccc1Cl`, for which the growth is 78.3% (inactive). To `COc1ccc(C(=O)C[C@]2(O)C(=O)Nc3c(Cl)ccc(Cl)c32)cc1` belongs -7.27% (active). The value for `O=C(O)c1cn(C2CC2)c2cc(N3CCN(C(=O)N/N=C/c4cccc5ccccc45)CC3)c(F)cc2c1=O` was 103% (inactive). To `CCN(CC)CCNC(=O)c1ccc(-c2nc3ccc4[nH]ncc4c3c3c2CCCC3)cc1` belongs 17.4% (inactive).

Consider `CC(=O)C1=C(C)NC(NNC(N)=S)=NC1c1ccccc1` (stereo not given), for which the growth is 100% (inactive). For the compound `COc1ccc2c(c1OC)C(=O)O[C@H]2[C@H]1c2c(cc3c(c2OC)OCO3)CCN1C`, the growth is 90.3% (inactive).

`Oc1cccc(Nc2nc(-c3ccccn3)cs2)c1`: the growth was 110% (inactive). Turning to `C=CCN1C(=O)c2cccc3c(-c4ccc5c(c4)ncn5C4CCCCC4)ccc(c23)C1=O`, the growth was 34.6% (inactive). To `COc1ccc(-c2nc(-c3cc(OC)cc(OC)c3)[nH]c2-c2ccc(OC)cc2)cc1` belongs 31.4% (inactive).

Regarding `Cc1ccc(-c2cc(O)c(-c3ccc(C)cc3C)cc2O)c(C)c1`, the growth was 46.5% (inactive). For `CC(=O)c1ccc2c(c1)c1ccccc1n2C`, the growth is 79.5% (inactive). Consider `CCOC(=O)NC(Cc1ccccc1)c1ccccc1` (stereo not given), for which the growth is 106% (inactive).

Turning to `O=C(CN1C(=O)/C(=C\c2ccc(Cl)cc2)SC1=S)Nc1ncc(Cc2ccc(Cl)cc2)s1`, the growth was 108% (inactive). For `Oc1ccccc1C=Nc1ccc(N2CCN(c3ccccc3)CC2)cc1`, the growth was 108% (inactive). The value for `O=C(O)c1cccc([N+](=O)[O-])c1` was 109% (inactive); that for `O=C(Cc1ccccc1)NC(c1ccc(Cl)cc1)c1c(O)ccc2ccccc12` (stereo not given) was 7.01% (active). Take `Cc1cc(O)ccc1Sc1ccccc1[N+](=O)[O-]`: the growth was 95.3% (inactive).

On to `CSc1nc2sc3cc(Cl)ccc3n2c(=N)c1C#N`, for which the growth is -45% (active). Take `Cc1c2c(nn1C(=O)c1nn(-c3ccc(Cl)cc3)cc1O)-c1ccccc1CC2`: the growth was 13.9% (inactive). The value for `COC(=O)c1ccc(C(=Nc2ccc(N(C)C(=O)CN3CCN(C)CC3)cc2)c2c(O)[nH]c3ccc(C(=O)OC)cc23)cc1` was 62.5% (inactive); that for `O=c1[nH]c2ccc(Br)cc2c2c1C(c1ccc(Cl)cc1)c1c(ncn3nc(-c4ccco4)nc13)O2` (stereo not given) was 85.9% (inactive). `CN(C)c1ccc2c(N(C)C)cc(N(C)C)nc2c1`: the growth is 7.64% (active). To `COc1c(B(O)O)cc(F)cc1-c1nc2ccc3[nH]ncc3c2c2c1CCCC2` belongs -4.35% (active). For the compound `O=C1c2ccccc2-c2nccc3cc(Cl)nc1c23`, the growth was -87.2% (active). The value for `COc1ccc(-c2c[nH]c(C(=O)O)c2-c2cc(OC)c(OC)c(OC)c2)cc1` was 11.8% (inactive); that for `C/C(CC(C)C)=N/NC(N)=S` was 7.03% (active).

As to `Cc1ccc(C)c(NC2=C(Cl)C(=O)c3nc(C)ccc3C2=O)c1`, the growth was -73.5% (active). Consider `O=C(c1ccccc1)N(C(=S)NCCc1ccc(Cl)cc1)c1ccccc1`, for which the growth was 30.3% (inactive). To `CS(=O)(=O)c1nccc(-c2c(-c3cccc(OCc4ccccc4)c3)nc3sccn23)n1` belongs -65.1% (active). To `COc1cccc(-c2nn(-c3ccccc3)cc2-c2ccnc(NCCNC(=O)Nc3ccccc3)c2)c1` belongs 49.7% (inactive); to `Nc1nc(N)c2c(n1)NC(c1ccccc1)C1CCc3ccccc3C1=N2` (stereo not given), -12.7% (active); to `CC1=C(C(=O)OCC2CCN(C(=O)OC(C)(C)C)CC2)[C@H](c2cccc(Br)c2)C2=C(CC(C)(C)CC2=O)N1`, 29.7% (inactive). The value for `O=C(Nc1cccc2[nH]c(C(F)(F)F)nc12)c1cc(Cl)ccc1Cl` was 15.1% (inactive); that for `COc1cc2nc3cc([N+](=O)[O-])ccc3c(Cl)c2cc1OC` was 10.7% (inactive); that for `Nc1ccc2cc3ccc(N)cc3nc2c1` was 112% (inactive) and -42% (active).

Consider `CC1(C)CC2=C3C=C[C@@H]4[C@@]5(C)CCC(=O)C(C)(C)[C@@H]5CC[C@@]4(C)[C@]3(C)CC[C@@]2(C(=O)O)CC1=O`, for which the growth is 74.2% (inactive).

Take `CCOC(=O)c1ccc(NC(=O)CSC(N)=O)cc1`: the growth is 108% (inactive).

For `CC1=CSC2=NC(c3ccc(Cl)c(Cl)c3)=CC(c3ccc(Cl)cc3)N12` (stereo not given), the growth is -61.3% (active).

As for `Cc1ccc(C(=O)/C(=C\c2ccc([N+](=O)[O-])cc2)S(=O)Cc2ccc(F)cc2)cc1` (stereo not given), the growth is -10.3% (active).
